{"source": "paper PMC12701074", "assay_in_all_cases": "cross-linking mass spectrometry", "key": {"RHOT1": {"target": "RHOT1 (UniProt Q8IXI2)", "sequence (Q8IXI2 whole entry)": "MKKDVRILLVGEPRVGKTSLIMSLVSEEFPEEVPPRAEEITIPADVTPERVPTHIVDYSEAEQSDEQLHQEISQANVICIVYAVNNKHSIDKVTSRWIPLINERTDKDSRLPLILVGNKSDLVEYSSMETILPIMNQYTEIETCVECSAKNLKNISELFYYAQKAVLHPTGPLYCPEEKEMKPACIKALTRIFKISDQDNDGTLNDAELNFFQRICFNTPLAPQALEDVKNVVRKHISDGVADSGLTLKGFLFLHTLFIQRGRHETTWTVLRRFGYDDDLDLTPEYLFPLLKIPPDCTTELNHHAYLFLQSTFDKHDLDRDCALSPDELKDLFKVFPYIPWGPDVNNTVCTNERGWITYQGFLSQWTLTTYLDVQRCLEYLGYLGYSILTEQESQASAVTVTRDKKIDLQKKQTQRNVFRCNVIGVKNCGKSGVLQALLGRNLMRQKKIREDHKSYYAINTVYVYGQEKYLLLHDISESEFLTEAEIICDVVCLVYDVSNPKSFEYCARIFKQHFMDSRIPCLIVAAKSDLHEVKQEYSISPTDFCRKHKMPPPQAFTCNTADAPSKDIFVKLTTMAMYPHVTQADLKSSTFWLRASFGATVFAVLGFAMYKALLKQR", "settings": "SIA, in cells"}, "MT-ND3": {"target": "MT-ND3 (UniProt P03897)", "sequence (P03897 whole entry)": "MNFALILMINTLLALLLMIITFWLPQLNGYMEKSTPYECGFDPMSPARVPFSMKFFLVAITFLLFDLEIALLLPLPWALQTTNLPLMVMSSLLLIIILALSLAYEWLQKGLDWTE", "settings": "SIA;SIAB, in cells"}, "PKM": {"target": "PKM (UniProt P14618)", "sequence (P14618 whole entry)": "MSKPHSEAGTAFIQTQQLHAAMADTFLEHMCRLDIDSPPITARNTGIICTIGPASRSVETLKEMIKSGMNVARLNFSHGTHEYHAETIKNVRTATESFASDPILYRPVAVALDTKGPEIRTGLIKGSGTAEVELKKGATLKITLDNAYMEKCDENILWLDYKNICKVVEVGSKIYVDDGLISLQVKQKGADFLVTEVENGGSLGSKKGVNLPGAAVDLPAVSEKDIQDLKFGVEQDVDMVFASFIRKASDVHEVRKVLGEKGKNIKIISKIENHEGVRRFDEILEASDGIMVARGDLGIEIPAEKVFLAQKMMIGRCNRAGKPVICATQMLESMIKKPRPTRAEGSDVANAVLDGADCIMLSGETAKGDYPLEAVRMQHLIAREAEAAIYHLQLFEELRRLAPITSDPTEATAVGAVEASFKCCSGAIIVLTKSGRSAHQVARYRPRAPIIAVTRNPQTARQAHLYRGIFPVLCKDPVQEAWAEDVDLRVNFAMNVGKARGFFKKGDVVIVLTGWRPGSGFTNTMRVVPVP", "settings": "SBAP, in cells"}, "NASP": {"target": "NASP (UniProt P49321)", "sequence (P49321 whole entry)": "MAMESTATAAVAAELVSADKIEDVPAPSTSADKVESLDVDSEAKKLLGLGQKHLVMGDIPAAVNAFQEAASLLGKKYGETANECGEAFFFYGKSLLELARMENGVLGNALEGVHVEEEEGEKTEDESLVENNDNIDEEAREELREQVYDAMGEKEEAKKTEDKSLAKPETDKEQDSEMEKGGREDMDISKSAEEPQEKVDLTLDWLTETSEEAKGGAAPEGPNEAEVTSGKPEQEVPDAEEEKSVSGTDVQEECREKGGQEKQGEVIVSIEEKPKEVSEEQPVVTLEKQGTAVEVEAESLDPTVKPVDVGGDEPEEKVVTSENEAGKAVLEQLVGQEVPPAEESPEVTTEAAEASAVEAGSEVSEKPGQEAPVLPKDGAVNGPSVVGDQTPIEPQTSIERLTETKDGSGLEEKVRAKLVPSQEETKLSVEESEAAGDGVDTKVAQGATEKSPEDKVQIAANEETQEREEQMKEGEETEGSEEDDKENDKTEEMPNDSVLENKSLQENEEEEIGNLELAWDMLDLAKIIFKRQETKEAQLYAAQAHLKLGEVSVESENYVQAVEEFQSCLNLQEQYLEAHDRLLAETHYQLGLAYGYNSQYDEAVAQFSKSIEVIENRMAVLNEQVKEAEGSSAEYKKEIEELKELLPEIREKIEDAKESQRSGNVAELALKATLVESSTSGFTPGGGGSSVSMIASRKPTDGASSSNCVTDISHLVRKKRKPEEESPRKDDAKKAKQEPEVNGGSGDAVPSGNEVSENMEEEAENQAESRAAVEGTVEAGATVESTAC", "settings": "SBAP, in cells"}, "PPIA": {"target": "PPIA (UniProt P62937)", "sequence (P62937 whole entry)": "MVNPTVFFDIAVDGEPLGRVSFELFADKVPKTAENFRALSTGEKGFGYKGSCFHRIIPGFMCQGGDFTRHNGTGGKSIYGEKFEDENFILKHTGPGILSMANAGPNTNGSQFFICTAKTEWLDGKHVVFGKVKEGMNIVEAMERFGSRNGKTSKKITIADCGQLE", "settings": "in cells"}, "VIM": {"target": "VIM (UniProt P08670)", "sequence (P08670 whole entry)": "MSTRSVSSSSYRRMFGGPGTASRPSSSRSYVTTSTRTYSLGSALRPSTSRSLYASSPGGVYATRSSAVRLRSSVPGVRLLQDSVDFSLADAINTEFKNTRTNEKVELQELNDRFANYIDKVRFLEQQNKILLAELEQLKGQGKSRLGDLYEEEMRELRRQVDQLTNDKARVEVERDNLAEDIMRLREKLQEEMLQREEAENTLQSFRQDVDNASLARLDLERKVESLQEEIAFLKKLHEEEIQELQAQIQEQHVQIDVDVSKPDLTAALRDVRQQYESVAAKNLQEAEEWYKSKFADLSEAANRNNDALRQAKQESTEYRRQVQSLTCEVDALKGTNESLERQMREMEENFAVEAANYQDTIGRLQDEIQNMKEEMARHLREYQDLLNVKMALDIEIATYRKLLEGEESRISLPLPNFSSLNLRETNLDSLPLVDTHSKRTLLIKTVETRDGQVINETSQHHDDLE", "settings": "in cells"}, "SERBP1": {"target": "SERBP1 (UniProt Q8NC51)", "settings": "SBAP;SIAB, in cells"}, "YWHAE": {"target": "YWHAE (UniProt P62258)", "sequence (P62258 whole entry)": "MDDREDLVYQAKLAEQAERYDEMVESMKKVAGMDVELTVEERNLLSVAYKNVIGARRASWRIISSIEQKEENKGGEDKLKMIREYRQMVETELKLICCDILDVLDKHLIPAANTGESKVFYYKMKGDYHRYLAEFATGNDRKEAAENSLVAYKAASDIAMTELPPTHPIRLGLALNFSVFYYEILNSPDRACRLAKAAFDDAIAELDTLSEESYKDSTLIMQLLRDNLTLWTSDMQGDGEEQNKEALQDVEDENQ", "settings": "SBAP, in cells"}, "YWHAZ": {"target": "YWHAZ (UniProt P63104)", "sequence (P63104 whole entry)": "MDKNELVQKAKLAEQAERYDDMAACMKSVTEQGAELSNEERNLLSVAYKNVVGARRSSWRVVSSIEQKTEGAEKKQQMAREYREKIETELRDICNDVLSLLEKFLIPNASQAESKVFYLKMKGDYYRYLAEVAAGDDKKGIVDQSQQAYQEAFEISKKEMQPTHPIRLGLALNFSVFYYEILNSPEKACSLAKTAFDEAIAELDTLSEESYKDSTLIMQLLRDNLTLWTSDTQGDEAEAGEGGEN", "settings": "SBAP, in cells"}, "PHF5A": {"target": "PHF5A (UniProt Q7RTV0)", "sequence (Q7RTV0 whole entry)": "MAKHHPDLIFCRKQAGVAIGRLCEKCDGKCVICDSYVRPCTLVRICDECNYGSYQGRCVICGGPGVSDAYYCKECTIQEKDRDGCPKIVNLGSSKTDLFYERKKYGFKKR", "settings": "SIAB, in cells"}, "MLLT10": {"target": "MLLT10 (UniProt P55197)", "settings": "SIA, in cells"}, "NAA15": {"target": "NAA15 (UniProt Q9BXJ9)", "sequence (Q9BXJ9 whole entry)": "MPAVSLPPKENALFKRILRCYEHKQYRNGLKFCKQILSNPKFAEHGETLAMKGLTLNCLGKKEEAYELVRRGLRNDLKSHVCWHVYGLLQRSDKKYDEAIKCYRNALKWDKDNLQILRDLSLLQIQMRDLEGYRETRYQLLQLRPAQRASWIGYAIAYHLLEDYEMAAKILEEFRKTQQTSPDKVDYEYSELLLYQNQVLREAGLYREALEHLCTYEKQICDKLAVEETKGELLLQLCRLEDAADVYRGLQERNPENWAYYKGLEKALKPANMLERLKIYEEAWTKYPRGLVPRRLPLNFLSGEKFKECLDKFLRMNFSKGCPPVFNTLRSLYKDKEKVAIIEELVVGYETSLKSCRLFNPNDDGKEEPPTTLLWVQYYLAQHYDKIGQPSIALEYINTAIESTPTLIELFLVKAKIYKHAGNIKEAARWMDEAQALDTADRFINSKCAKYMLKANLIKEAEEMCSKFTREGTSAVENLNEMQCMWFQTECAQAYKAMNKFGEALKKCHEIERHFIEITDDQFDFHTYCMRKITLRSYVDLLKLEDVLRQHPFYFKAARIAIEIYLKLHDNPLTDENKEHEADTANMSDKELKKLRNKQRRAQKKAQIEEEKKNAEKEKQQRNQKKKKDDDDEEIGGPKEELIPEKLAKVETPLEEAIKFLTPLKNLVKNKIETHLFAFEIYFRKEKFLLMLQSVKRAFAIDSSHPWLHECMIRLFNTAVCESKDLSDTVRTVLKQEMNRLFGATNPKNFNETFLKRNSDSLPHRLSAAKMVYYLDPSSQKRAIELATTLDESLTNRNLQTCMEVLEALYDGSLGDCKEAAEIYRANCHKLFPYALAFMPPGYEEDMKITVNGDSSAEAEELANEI", "settings": "SBAP;SIAB, in cells"}}, "data": [{"substance": "CLTC, Q00610", "values": [{"measurement": "cross-linked residues", "setting": "RHOT1", "value": "C436 - K107"}]}, {"substance": "NDUFS7, O75251", "values": [{"measurement": "cross-linked residues", "setting": "MT-ND3", "value": "K136 - C39"}]}, {"substance": "AP3B1, O00203", "values": [{"measurement": "cross-linked residues", "setting": "PKM", "value": "K386 - C49"}]}, {"substance": "HAT1, O14929", "values": [{"measurement": "cross-linked residues", "setting": "NASP", "value": "C101 - K44"}]}, {"substance": "NEFM, P07197", "values": [{"measurement": "cross-linked residues", "setting": "PPIA; SIA", "value": "K223 - C115"}, {"measurement": "cross-linked residues", "setting": "VIM; SBAP;SIA;SIAB", "value": "K223 - C328"}, {"measurement": "cross-linked residues", "setting": "VIM; SIA", "value": "K208 - C328"}, {"measurement": "cross-linked residues", "setting": "VIM; SIA;SIAB", "value": "K53 - C328"}]}, {"substance": "YWHAQ, P27348", "values": [{"measurement": "cross-linked residues", "setting": "PPIA; SIAB", "value": "C134 - K76"}, {"measurement": "cross-linked residues", "setting": "SERBP1", "value": "C134 - K321"}, {"measurement": "cross-linked residues", "setting": "YWHAE", "value": "C25 - K69"}, {"measurement": "cross-linked residues", "setting": "YWHAZ", "value": "K49 - C94"}]}, {"substance": "SF3B3, Q15393", "values": [{"measurement": "cross-linked residues", "setting": "PHF5A", "value": "K137 - C11"}]}, {"substance": "RPL4, P36578", "values": [{"measurement": "cross-linked residues", "setting": "MLLT10", "value": "K374 - C157"}]}, {"substance": "NAA10, P41227", "values": [{"measurement": "cross-linked residues", "setting": "NAA15", "value": "K165 - C214"}]}]}
